DAX1 inh-1 – DAX1 (NR0B1) inhibitors on StAR promoter, primary screen, cell-based, luminescence, SF-1 (NR5A1), full-length DAX-1; hit rate 1.1% among 370,000; HEK293T StAR-luciferase reporter, SF-1/DAX-1 repression relief; AID 652010, 2013; inhibition, % at 6.8 µM;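 active = inhibition above the mean over all tested compounds plus 3 SD, cut at about 3.6% in these data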;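 also: 0% = DAX-1 cells with DMSO and 100% = cells lacking DAX-1 with DMSO; higher inhibition means more luminescence from relief of DAX-1 repression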
DAX1 inh-2 – DAX1 (NR0B1) inhibitors, primary screen, cell-based, HEK293, Gal4-DAX1, luciferase luminescence | Nuclear receptor subfamily 0 group B member 1 (Homo sapiens), P51843 | HEK293 Gal4-DAX1 luciferase reporter | inhibition, % at 6.75 µM | hit rate 0.99% among 340,000 | AID 504766, 2011;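 active = inhibition above the mean over all tested compounds plus 3 SD, cut at about 4.2% in these data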;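 also: 0% = DAX1-transfected cells with DMSO and 100% = empty-vector control cells with DMSO; inhibition shows as a rise in luminescence from relieved DAX1 repression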
Target sequence (P51843 207-470 limits assumed): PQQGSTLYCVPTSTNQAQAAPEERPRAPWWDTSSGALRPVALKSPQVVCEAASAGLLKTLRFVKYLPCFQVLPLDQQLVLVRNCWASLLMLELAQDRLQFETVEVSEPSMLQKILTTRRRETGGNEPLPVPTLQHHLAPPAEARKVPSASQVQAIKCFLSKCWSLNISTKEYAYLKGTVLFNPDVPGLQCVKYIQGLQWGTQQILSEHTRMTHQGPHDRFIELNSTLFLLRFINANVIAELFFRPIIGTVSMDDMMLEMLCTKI
hgDAF-12 ag – H. glycines DAF-12 receptor agonists, primary screen, cell-based, luminescence, HEK293, GAL4 fusion, UAS-luciferase | Nuclear hormone receptor DAF-12 (Heterodera glycines), GAL4 fusion | HEK293 GAL4-hgDAF12 UAS-luciferase reporter, agonist luminescence; normalized to butyrate control | activation, % at 6.8 µM | hit rate 1.8% among 370,000 | AID 687014, 2013;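 active = activation above a cutoff set at the mean of all screened compounds plus 3 SD, cut at about 10% in these data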;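 also: 0% = DMSO wells and 100% = sodium butyrate wells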
hcDAF12 agonist – H. contortus DAF-12 nuclear receptor activators, primary screen, cell-based, luminescence, HEK293, lit1-tk-luc reporter. HEK293 hcDAF-12 lit1-tk-luc reporter; 0% DMSO, 100% Δ7-dafachronic acid. activation, % at 6.8 µM. hit rate 1.4% among 370,000. AID 652067, 2013;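 active = activation above the mean of all tested compounds plus 3 SD, cut at about 5.5% in these data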;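 also: 100% = response to 3 µM Δ7-dafachronic acid high control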
ssDAF12 agonist – S. stercoralis DAF-12 nuclear receptor activators, primary screen, cell-based, luminescence, HEK293, GRIP1 co-expression, lit1-tk-luc; Nuclear hormone receptor DAF-12 (Strongyloides stercoralis); HEK293 ssDAF-12/GRIP1 lit1-tk-luc reporter; % of 3 µM dafachronic acid response; activation, % at 6.8 µM; hit rate 1% among 370,000; AID 652126, 2013;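 active = activation above the mean over all tested compounds plus 3 SD, cut at about 0.9% in these data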;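 also: 0% = DMSO-only wells and 100% = 3 µM delta7-dafachronic acid wells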
DAX1 inh confirm – DAX1 (NR0B1) inhibitors relieving SF-1 repression, confirmation, cell-based, luminescence, HEK293T, full-length DAX-1, SF-1 activated StAR promoter; inhibition, % at 6.8 µM; shares compounds with DAX1 inh-1; AID 652134, 2013; hit rate 87% among 2,400; HEK293T StAR-promoter luciferase reporter, SF-1/DAX-1 repression;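 active = inhibition above the average of every tested compound plus 3 SD, cut at about 3.8% in these data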;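 also: 0% = DAX-1 cells with DMSO and 100% = no DAX-1 control cells with DMSO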
Target sequence (P51843 whole entry, looked up): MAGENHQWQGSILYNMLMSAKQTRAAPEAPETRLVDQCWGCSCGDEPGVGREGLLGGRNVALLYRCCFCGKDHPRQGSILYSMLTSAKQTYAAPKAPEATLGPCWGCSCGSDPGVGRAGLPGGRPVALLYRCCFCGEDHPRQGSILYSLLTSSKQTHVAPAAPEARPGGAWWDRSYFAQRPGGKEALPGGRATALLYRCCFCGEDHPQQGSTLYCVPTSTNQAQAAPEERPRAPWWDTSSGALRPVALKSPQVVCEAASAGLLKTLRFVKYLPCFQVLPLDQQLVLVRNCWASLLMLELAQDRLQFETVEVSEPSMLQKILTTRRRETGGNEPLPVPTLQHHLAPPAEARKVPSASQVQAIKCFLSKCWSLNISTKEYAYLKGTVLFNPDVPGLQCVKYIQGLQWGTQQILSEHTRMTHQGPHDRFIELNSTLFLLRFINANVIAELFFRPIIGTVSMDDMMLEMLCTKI
SF1 mutant ctr – StAR reporter signal changes without DAX1, counter-screen for DAX1 inhibitor project, cell-based, luminescence, AF-2 mutant SF-1, transactivation; shares compounds with DAX1 inh-1; HEK293 StAR-luciferase, SF-1 AF2 mutant; inhibition, % at 6.8 µM; hit rate 78% among 2,400; AID 652136, 2013;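 active = inhibition above the mean of all tested compounds plus 3 SD, cut at about 3% in these data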;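 also: 0% = DAX-1 transfected cells with DMSO and 100% = cells without DAX-1 with DMSO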
* = called active by the depositor; x = not tested or not shown. Most compounds without a hit are left out; they make up all but 4.1% or so of the library.

SMILES | DAX1 inh-1 | DAX1 inh-2 | hgDAF-12 ag | hcDAF12 agonist | ssDAF12 agonist | DAX1 inh confirm | SF1 mutant ctr
COc1ccc(-c2csc(N3C(=N)SCC3=O)n2)cc1 | 6.9* | 1.7 | 13.1* | 6.4* | 0.4 | 16.3* | 7.4*
Cc1cscc1-c1ccc(C(=O)Nc2c(C)cccc2C)o1 | 4.5* | x | -4.1 | -3.0 | -0.9 | -1.0 | -0.5
O=S(=O)(c1ccc(Br)cc1)N1CCN=C1SCc1cccnc1 | 0.1 | -0.2 | -1.6 | -0.6 | -1.5 | x | x
COc1cccc(N2C(=O)Nc3ccc(Br)cc3C2(O)C(=O)NCCCOC(C)C)c1 (stereo not drawn) | 0.0 | 0.1 | -0.8 | 1.0 | -1.1 | x | x
CC(C)C(=O)Nc1ccc(-c2nc3cccnc3o2)cc1 | 4.5* | -0.2 | 12.8* | 5.9* | -0.1 | 12.1* | 4.1*
COc1ccc(/C(N)=N/OC(=O)c2cccs2)cc1OC | 8.3* | 3.0 | 7.9 | 0.4 | -1.1 | 6.2* | 6.1*
Cc1ccc(C(=O)NC2CCc3ccccc3C2=O)cc1 (stereo not drawn) | 5.5* | 2.3 | 13.2* | 3.3 | -0.7 | 4.6* | 3.3*
COc1ccc(N=[N+]([O-])c2ccc(OC)cc2)cc1 | 7.9* | 1.3 | 9.1 | 5.3 | 0.9 | 15.9* | 6.8*
CCc1nnc(NC(=O)CCN2C(=O)C3CCCCC3C2=O)s1 (stereo not drawn) | 1.0 | -0.4 | -0.4 | 0.7 | -0.3 | x | x
CN(C(=O)c1cc(COc2c(F)cccc2F)on1)C1CCOC1 (stereo not drawn) | 5.1* | 0.8 | 5.2 | 2.9 | -1.1 | -0.8 | 1.8
COc1ccc(S(=O)(=O)N(C)C[C@H]2Oc3ccc(NC(=O)Nc4ccc(C(F)(F)F)cc4)cc3C(=O)N([C@H](C)CO)C[C@@H]2C)cc1 | 0.0 | 0.2 | -1.1 | -0.3 | -1.3 | x | x
CCc1ccc(NC(=S)N2CCCC2)cc1 | 5.3* | 1.3 | 12.1* | 6.0* | -0.4 | 8.6* | 3.9*
CC(C)C(OC(=O)C1=Cc2ccccc2OC1)C(=O)NCC1CCCO1 (stereo not drawn) | 5.0* | 0.9 | 14.7* | 4.4 | 0.1 | 1.9 | 5.2*
CC(/C=N/NC(=O)c1ccccc1F)=C\c1ccccc1 | 9.2* | 1.0 | 12.2* | 4.5 | -0.5 | 9.9* | 4.2*
O=C1c2ccccc2C(c2nnnn2Cc2ccccc2)N1CCc1ccccc1F (stereo not drawn) | 9.2* | x | 11.1* | 5.1 | -0.3 | -3.6 | -0.6
Fc1ccc(NC(=S)NN=Cc2ccccc2Cl)cc1 | -0.2 | 3.6 | 9.8 | 1.6 | -1.0 | x | x
O=C(NC1CCCCN(Cc2cccc(Cl)c2)C1=O)c1cccc(F)c1 (stereo not drawn) | 0.1 | x | -2.4 | -2.7 | -1.6 | x | x
O=S1(=O)CC(N2CC=CC2)CN1Cc1cn(Cc2ccc(F)cc2)nn1 (stereo not drawn) | 5.2* | x | -2.4 | -0.1 | -1.3 | 2.3 | 0.6
Cc1ccc2nc(NC(=O)c3ccco3)sc2c1 | 0.8 | -3.7 | -2.3 | 2.5 | -1.7 | x | x
COc1ccc(-c2cn3c(C)c(C(=O)NCCN4CCOCC4)sc3n2)cc1 | -0.2 | -2.1 | 0.9 | 4.9 | -0.7 | x | x
CC(=O)Nc1cccc(-c2cccc3nccn23)c1 | 5.4* | x | 10.0 | 1.5 | -0.6 | 5.6* | 3.7*
CC1(C)CC(=O)C(N=Nc2cc(Cl)c(Cl)c(Cl)c2)=C(O)C1 | 0.4 | -0.4 | -0.1 | -0.8 | -1.5 | x | x
COc1ccccc1N1CCN(S(=O)(=O)c2ccccc2)CC1 | -0.1 | 1.5 | 2.5 | 0.1 | -0.9 | x | x
Cc1cccc(C)c1OCc1cc(C(=O)N2CCC(C3CCCCC3)C2)no1 (stereo not drawn) | 4.7* | 1.6 | 10.1 | 1.0 | 0.5 | 5.0* | 4.0*
CC(C)(C)n1cnc2cc(NC(=O)c3cccs3)ccc21 | 5.6* | 1.7 | 10.2 | 2.7 | -1.2 | 8.6* | 5.9*
SMILES | DAX1 inh-1 | DAX1 inh-2 | hgDAF-12 ag | hcDAF12 agonist | ssDAF12 agonist | DAX1 inh confirm | SF1 mutant ctr
CCOC(=O)CC1(CC)Oc2ccccc2N1S(=O)(=O)c1ccc(C)cc1 (stereo not drawn) | 0.7 | x | -3.0 | -0.8 | -1.0 | x | x
O=C(CNC(=O)c1cccs1)Nc1ncccc1O | 4.5* | 0.3 | 0.4 | 1.9 | -0.7 | 3.1 | 2.4
COc1ccc(S(=O)(=O)N2CCN(C(=O)CN3C(=O)NC(C)(c4ccc5ccccc5c4)C3=O)CC2)cc1 (stereo not drawn) | -1.3 | -0.7 | -1.0 | -1.0 | -1.7 | x | x
CCN1CCN(c2ccc(S(=O)(=O)N3CCCCC3)cc2NC(=O)/C=C/c2ccc(Cl)cc2)CC1 | 4.8* | -0.3 | 0.2 | -0.9 | -1.0 | 1.5 | -0.2
Cc1ccc(C)c(NC(=O)CSc2nnc(-c3ccccc3)o2)c1 | -0.1 | -0.5 | -0.4 | -0.7 | -1.5 | x | x
Cc1ccc(N2C(=O)CC(Cn3nc(C)cc3C)C2=O)cc1 (stereo not drawn) | 1.2 | -0.7 | 1.3 | -0.5 | -1.1 | x | x
CCSc1nnc(NC(=O)CCN2C(=O)C3CCCCC3C2=O)s1 (stereo not drawn) | 4.8* | 1.0 | 4.1 | -0.1 | -1.0 | 3.5 | 1.7
Cc1ccc(NC(=O)c2ccc(-c3cc(Cl)ccc3Cl)o2)c(C)c1 | 5.9* | x | -0.1 | -0.2 | -0.2 | 3.3 | 0.8
COc1ccc2sc(NC(=O)c3ccco3)nc2c1 | 6.2* | -2.1 | 10.3 | 4.3 | -0.3 | 10.1* | 2.6
COC(=O)C1=C(C)N(Cc2ccccc2C(F)(F)F)C(=NCc2ccc(OC)cc2)NC1CCc1ccccc1 (stereo not drawn) | 0.0 | x | 3.4 | 1.1 | -0.8 | x | x
C[C@H](CO)N1C[C@H](C)[C@@H](CN(C)C(=O)OCc2ccccc2)OCc2cn(nn2)CCCC1=O | 2.2 | 2.3 | -2.3 | -0.6 | -1.1 | x | x
O=C(N/N=C/c1ccoc1)c1ccccc1F | 5.3* | 0.6 | 4.4 | 2.4 | -0.4 | 3.7* | 3.3*
Cc1nc2ccc(NC(=O)c3ccc(Br)o3)cc2s1 | 6.2* | 2.3 | 4.7 | 1.0 | -1.5 | 13.8* | 7.6*

Source: PubChem
